EBV gp42 block: Epstein-Barr virus gp42 inhibitors, primary screen, biochemical, uHTS, fluorescence polarization | AID 1085, 2008 | inhibition, % (tested at 21.74 µM) | 220,000 compounds, 0.42% hits | Glycoprotein 42 (Epstein-Barr virus (strain AG876)), Q1HVG2 | Fluorescence polarization binding assay, mP read-out; in the data active means inhibition above about 50%
Target sequence (Q1HVG2 whole entry, looked up): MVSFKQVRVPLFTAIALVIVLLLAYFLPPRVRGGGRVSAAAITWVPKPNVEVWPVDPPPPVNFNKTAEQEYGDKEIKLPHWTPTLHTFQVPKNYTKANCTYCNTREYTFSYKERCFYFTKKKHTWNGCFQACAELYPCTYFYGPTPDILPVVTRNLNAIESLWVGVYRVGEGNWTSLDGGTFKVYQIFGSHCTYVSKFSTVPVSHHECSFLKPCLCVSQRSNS
ZTA DNA inh: blocks Epstein-Barr virus ZTA, an EBNA-1 counter-screen; P03206; ZTA-DNA binding, fluorescence polarization; inhibition, % at 11 µM; 320,000 compounds, 0.15% hits; AID 2234; in the data active means inhibition above about 33%
Target sequence (P03206 whole entry, looked up): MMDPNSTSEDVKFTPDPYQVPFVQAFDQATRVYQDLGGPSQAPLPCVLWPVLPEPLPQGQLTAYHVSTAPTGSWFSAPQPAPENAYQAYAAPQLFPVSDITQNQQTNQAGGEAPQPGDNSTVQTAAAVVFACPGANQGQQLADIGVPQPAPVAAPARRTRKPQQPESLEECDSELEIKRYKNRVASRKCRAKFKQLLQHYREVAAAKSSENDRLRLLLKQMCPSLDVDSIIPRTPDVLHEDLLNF
MEX-5 binding: MEX-5 zinc finger RNA-binding disruptors – biochemical, C. elegans, fluorescence polarization, MLPCN library, primary screen | AID 1832, 2009 | Zinc finger protein mex-5 (Caenorhabditis elegans), Q9XUB2 | 300,000 compounds, 0.38% hits | MEX-5/FITC-TCR2 RNA binding; active compounds read low | activity score (negative = inhibition of binding), % at 10 µM;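 active means inhibition past about -25% in most replicates, and total fluorescence under double the plate's negative control median, limit read from the data; inconclusive means replicates evenly split on the limit, or fluorescence at least double controls; inactive means too little inhibition in most replicates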;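 further: 0% = DMSO and -100% = 5 µM competing unlabeled TCR2 RNA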
EBNA-1 inhibitor: EBNA-1 DNA-binding inhibitors, primary screen, biochemical, fluorescence polarization; AID 1950, 2009; 300,000 compounds, 0.34% hits; inhibition, % at 14.8 µM; in the data active means inhibition above about 28%
* marks the source's active call; other numbers are inactive results; u = inconclusive; x = no result shown. Rows were chosen to be rich in hits. Some 1% of all compounds tested hit in one or more screens of this group.

SMILES	EBV gp42 block	ZTA DNA inh	MEX-5 binding	EBNA-1 inhibitor
CCc1cc[n+](-c2nc([O-])sc2C=O)cc1	87.5*	-8.2	-50.2*	-2.6
COc1cc(/C=N/NC(=O)c2cc(-c3ccco3)nc3ccccc23)cc(OC)c1O	6.6	3.3	-1.3	-10.9
O=C(NC1CCCC1)C(c1ccncc1)N(CC1CCCO1)C(=O)Cn1nnc(-c2cccs2)n1 (stereo not given)	-1.0	9.3	-1.3	-3.2
CCc1ccc[n+](-c2[nH]c(=O)sc2/C=N/NC([S-])=Nc2ccccc2)c1	66.0*	2.4	-55.4*	10.2
COc1cc2cccc(OC)c(=O)c2c(O)c1OC	0.9	-3.3	2.2	-2.5
Cc1ccccc1S(=O)(=O)Cc1ccc(C(=O)NC2CCCCC2)o1	x	7.2	-0.2	11.6
O=C(N/N=C/c1ccoc1)c1ccccc1O	x	-16.0	-1.0	1.6
O=C(N/N=C/c1cccnc1)c1cc(O)c(O)c(O)c1	x	2.9	-31.0*	-11.7
Oc1ccc(-c2cnns2)c(O)c1	-32.8	0.8	-61.4*	0.4
O=C(N/N=C/c1oc(O)c2ccccc12)c1ccccc1O	-7.9	-7.4	-33.9*	-5.4
CCOC(=O)c1ccc(CC(=O)c2oc3cc(O)ccc3c2C)o1	14.5	-0.1	-3.4	8.3
CCc1ccccc1NC(=S)N(CCCN1CCOCC1)Cc1ccccn1	3.3	81.8*	-1.3	9.7
Cc1ccc(NC(=O)COc2ccc(/C=C3/SC(=Nc4ccccc4)N(Cc4cccnc4)C3=O)cc2)cc1	7.9	6.6	-59.8*	6.1
Cc1cc(C=C2C(=O)c3ccccc3C2=O)c(C)n1-c1ccc(Cl)cc1	61.4*	x	u	x
NC(=O)c1cc2ccc(O)cc2oc1=NCc1ccccc1	107.9*	2.8	u	-6.0
Brc1ccc(C2=CC(c3cccs3)n3ncnc3N2)cc1 (stereo not given)	161.3*	-6.1	-51.0*	-5.8
COC(CNC(=O)c1ccc2c3c(onc13)-c1ccccc1C2=O)OC	189.9*	11.7	u	-2.1
CCOC(=O)c1ccc(CC(=O)c2ccc(O)c(O)c2O)o1	3.8	x	-26.9*	x
CN(C)c1ccc(C(=O)/C=C/c2cccnc2)cc1	x	-1.8	-17.7	11.4
O=C(CCNC(=O)C1CCN(S(=O)(=O)c2ccccc2)CC1)NCc1ccncc1	x	15.6	3.7	12.4
COc1ccc(C(=O)N/C(=C\c2cn(S(=O)(=O)N(C)C)c3ccccc23)C(=O)N2CCN(C)CC2)cc1	x	0.2	-0.4	-5.5
COC(=O)C1=C(C)N=C2SC(C#N)=C(N)N2C1c1ccc(OC)cc1 (stereo not given)	-14.8	-4.8	2.5	3.7
N#C/C(=C/c1ccc(-c2ccc(S(N)(=O)=O)cc2)o1)c1nc2ccccc2s1	63.8*	-1.0	x	6.7
CN(C)c1ccc(/C=C/C(=O)c2cccc(Br)c2)cc1	144.0*	7.8	u	-1.5
COc1cccc(COC(=O)c2cc(=O)[nH]c3ccc(S(=O)(=O)N4CCOCC4)cc23)c1OC	x	-1.7	-1.2	6.3
SMILES	EBV gp42 block	ZTA DNA inh	MEX-5 binding	EBNA-1 inhibitor
COc1ccc(-c2csc(NC(=S)NC(=O)c3cccs3)n2)cc1OC	3.8	x	1.0	x
CC1CCN(S(=O)(=O)c2ccc(NC(=O)CCN3C(=O)C4CC=CCC4C3=O)cc2)CC1 (stereo not given)	x	17.2	x	x
Cc1cc(N)n2ncc(-c3ccc(F)cc3)c2n1	6.5	2.9	-3.0	1.4
COc1ccc(NC(=S)NNc2ccc(S(=O)(=O)Nc3ccccc3C(=O)O)cc2[N+](=O)[O-])cc1	-4.7	6.4	-87.2*	5.5
CC(=O)Oc1cc2cccc(OC(C)=O)c(=O)c2c(OC(C)=O)c1OC(C)=O	-11.5	-7.5	-61.3*	-4.5
NC(=O)c1ccsc1N	9.4	-3.3	-34.7*	1.7
CC1=C(C#N)C(=O)OC(C)(C)C1	14.7	6.5	-47.0*	11.2
O=C(NCc1ccc(Cl)cc1)c1ccccc1CCc1ccccc1	-8.9	-10.6	0.7	31.0*
CCOc1cc(N(CC)CC)ccc1/C=C(/C#N)c1nc2ccccc2[nH]1	42.0	14.3	-0.5	-0.5
CC1CCN(C(=O)CCCC(=O)N2CCC(C)CC2)CC1	x	-1.2	1.8	11.0
Cc1cc(NC(=O)c2ccco2)ncc1NC(=O)CCc1ccccc1	15.4	12.8	-4.6	3.1
COc1ccccc1/C=c1\sc2nc(-c3ccco3)nn2c1=O	-11.1	0.6	-6.5	-11.2
O=C(N/N=C/c1cccnc1)c1ccc(O)cc1	x	1.6	-3.2	-2.8
Cc1ccc(/C=C2\SC(=S)N(C3CCS(=O)(=O)C3)C2=O)o1 (stereo not given)	-38.6	-7.8	-1.3	6.5
Cc1nn(-c2ccccc2)c(C)c1NC(=O)COC(=O)c1ccc(Cl)c(S(N)(=O)=O)c1	x	-9.0	2.5	3.4
Cc1cc(NS(=O)(=O)c2ccc(NC(=O)c3cc4cc(Br)ccc4oc3=O)cc2)no1	101.2*	12.9	-0.4	11.2
Cc1cc(O)c(C)c(O)c1/C=N/NC(=O)c1cccnc1	x	-24.0	-1.8	2.9
Cc1cccc(S(=O)(=O)C(C#N)c2nc3ccccc3nc2N2CCCC2)c1 (stereo not given)	91.6*	10.5	-8.8	10.3
CCCCN(C)C(=O)CCC(=O)NNc1nc2ccccc2c2nc(C)nn12	4.8	3.9	-31.9*	8.0
CC(=O)NS(=O)(=O)c1ccc(NC(=O)CC23CC4CC(CC(Br)(C4)C2)C3)cc1	x	-8.8	1.0	-2.4
Cc1cc(/C=C2/C(=O)NN(c3ccccc3)C2=O)c(C)n1-c1ccc(O)cc1	-0.4	0.5	0.2	2.2
CC(C)Cc1ccc(S(=O)(=O)N2CCN(c3ccccn3)CC2)cc1	x	-5.0	0.9	5.9
Cc1ccc2cc3c(N)c4c(C)ccc(C)c4nc3nc2c1	147.8*	x	-4.2	x
CC1CCCC(NC(=O)COC(=O)c2cc(S(=O)(=O)N3CCCCC3)ccc2N2CCOCC2)C1C (stereo not given)	-9.5	4.8	0.3	10.9
Cc1ccc2cc(/C=C3\N=C(c4ccccc4)OC3=O)c(N3CCOCC3)nc2c1	157.5*	5.6	-33.8*	-0.6
SMILES	EBV gp42 block	ZTA DNA inh	MEX-5 binding	EBNA-1 inhibitor
COc1cccc(Nc2ccccc2C(=O)O)c1	-7.7	3.5	1.9	-0.7
Cc1cccc(C)c1NC(=O)Cn1cc(C=O)c2ccccc21	x	x	-0.3	x
O=C(c1c[nH]c2ccccc12)C(Cl)c1ccccc1 (stereo not given)	x	-3.7	-4.6	-0.3
CCOc1ccc(C(=O)NC(=S)Nc2ccc(NC(=O)CC)cc2)cc1[N+](=O)[O-]	4.6	8.3	-1.4	4.0
CC(C)c1onc(C(=O)NCCc2ccccc2)c1[N+](=O)[O-]	8.4	8.8	2.8	1.7
CC1CCCCN1C(=O)CCNC(=O)Cn1cnc2ccccc2c1=O (stereo not given)	x	0.6	-1.8	-5.5
CCn1c(O)c(/C=N/N=C/c2ccccc2)c2ccc(C3=NNC(=O)CC3)cc21	59.6*	1.5	-12.5	5.3
CC(C)c1c(C(=O)N/N=C/c2ccccc2OCc2c(F)cccc2Cl)nnn1-c1nonc1N	x	-4.4	-2.6	-11.5
